Of roughly 7,900 targets only a part is listed; those with a hit were picked by preference. About 0.6% of all pairs of compound and target were hits.
These targets were tested with C1CCN(C1)C(=O)NC2=CC=CC(=C2)NC3=NC=C(C(=N3)NCCC4=CN=CN4)Br (assay: log2 fold change, soluble protein after heating vs DMSO (PISA); higher = thermal stabilisation; K562 cells, 10 uM, 30 min; active = over 0.2 and 3.5 SD of the protein, either way, in both replicates (recomputed)).
Procedure, shortened: (§1)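 K562 cells (2×10^6 cells/mL) were treated with 10 μM compound for 30 min, and aliquots were heated for 3 min over 48°C-58°C. Pooled aliquots were extracted in PBS with 0.5% NP-40 at 4°C, and the supernatant after 21,000xg for 90 min was measured by TMTpro 16plex LC-MS/MS with channel sums equalised. Reported thermal stability, relative to control samples and from duplicates, is a log2 fold change.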

Sequence of UniProt Q53FT3 (Q53FT3 whole entry, looked up): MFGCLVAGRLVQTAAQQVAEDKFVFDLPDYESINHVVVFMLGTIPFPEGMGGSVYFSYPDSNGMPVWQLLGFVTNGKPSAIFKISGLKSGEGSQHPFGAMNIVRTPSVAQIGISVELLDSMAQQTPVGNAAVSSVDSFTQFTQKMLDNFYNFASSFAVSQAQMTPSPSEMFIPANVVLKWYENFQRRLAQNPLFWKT
Sequence of UniProt O76003 (O76003 whole entry, looked up): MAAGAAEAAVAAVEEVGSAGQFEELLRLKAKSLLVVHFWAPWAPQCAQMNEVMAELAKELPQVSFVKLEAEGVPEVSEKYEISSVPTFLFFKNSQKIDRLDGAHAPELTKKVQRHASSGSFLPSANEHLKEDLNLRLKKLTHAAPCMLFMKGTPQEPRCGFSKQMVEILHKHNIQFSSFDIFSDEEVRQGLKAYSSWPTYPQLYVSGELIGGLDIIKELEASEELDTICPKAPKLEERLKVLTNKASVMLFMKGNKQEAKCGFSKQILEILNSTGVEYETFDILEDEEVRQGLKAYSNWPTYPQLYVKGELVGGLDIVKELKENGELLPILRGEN
Sequence of UniProt Q86YM7 (Q86YM7 whole entry, looked up): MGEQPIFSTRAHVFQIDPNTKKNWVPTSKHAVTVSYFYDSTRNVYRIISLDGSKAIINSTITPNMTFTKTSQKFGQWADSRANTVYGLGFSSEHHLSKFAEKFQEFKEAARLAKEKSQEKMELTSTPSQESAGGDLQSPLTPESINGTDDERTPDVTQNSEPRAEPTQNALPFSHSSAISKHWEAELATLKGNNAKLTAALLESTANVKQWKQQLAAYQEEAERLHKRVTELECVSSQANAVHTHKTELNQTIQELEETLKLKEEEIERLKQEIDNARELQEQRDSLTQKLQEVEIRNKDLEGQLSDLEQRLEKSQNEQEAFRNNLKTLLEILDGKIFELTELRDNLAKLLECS
Sequence of UniProt Q9P2H3 (Q9P2H3 whole entry, looked up): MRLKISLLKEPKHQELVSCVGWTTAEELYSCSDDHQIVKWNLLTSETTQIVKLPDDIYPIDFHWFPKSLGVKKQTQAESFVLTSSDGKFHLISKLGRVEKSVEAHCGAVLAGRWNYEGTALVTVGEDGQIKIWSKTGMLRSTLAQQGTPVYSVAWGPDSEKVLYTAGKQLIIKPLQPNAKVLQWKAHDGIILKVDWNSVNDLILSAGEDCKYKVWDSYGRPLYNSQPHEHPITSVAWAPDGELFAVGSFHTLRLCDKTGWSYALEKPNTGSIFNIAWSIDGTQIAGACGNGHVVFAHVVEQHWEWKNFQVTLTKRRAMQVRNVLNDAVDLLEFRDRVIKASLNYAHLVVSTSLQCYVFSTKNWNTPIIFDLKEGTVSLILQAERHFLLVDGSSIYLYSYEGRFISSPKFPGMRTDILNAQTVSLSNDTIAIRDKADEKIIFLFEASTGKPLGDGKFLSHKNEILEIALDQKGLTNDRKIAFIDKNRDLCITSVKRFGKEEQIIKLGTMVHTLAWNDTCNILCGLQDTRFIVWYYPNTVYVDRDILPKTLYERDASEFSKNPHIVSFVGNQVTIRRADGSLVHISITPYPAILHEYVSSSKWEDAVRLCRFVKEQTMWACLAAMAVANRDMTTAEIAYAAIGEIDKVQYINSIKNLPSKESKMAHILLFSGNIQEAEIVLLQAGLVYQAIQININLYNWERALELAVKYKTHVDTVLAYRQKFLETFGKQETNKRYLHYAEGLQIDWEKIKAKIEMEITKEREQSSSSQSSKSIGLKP
Sequence of UniProt O00291 (O00291 whole entry, looked up): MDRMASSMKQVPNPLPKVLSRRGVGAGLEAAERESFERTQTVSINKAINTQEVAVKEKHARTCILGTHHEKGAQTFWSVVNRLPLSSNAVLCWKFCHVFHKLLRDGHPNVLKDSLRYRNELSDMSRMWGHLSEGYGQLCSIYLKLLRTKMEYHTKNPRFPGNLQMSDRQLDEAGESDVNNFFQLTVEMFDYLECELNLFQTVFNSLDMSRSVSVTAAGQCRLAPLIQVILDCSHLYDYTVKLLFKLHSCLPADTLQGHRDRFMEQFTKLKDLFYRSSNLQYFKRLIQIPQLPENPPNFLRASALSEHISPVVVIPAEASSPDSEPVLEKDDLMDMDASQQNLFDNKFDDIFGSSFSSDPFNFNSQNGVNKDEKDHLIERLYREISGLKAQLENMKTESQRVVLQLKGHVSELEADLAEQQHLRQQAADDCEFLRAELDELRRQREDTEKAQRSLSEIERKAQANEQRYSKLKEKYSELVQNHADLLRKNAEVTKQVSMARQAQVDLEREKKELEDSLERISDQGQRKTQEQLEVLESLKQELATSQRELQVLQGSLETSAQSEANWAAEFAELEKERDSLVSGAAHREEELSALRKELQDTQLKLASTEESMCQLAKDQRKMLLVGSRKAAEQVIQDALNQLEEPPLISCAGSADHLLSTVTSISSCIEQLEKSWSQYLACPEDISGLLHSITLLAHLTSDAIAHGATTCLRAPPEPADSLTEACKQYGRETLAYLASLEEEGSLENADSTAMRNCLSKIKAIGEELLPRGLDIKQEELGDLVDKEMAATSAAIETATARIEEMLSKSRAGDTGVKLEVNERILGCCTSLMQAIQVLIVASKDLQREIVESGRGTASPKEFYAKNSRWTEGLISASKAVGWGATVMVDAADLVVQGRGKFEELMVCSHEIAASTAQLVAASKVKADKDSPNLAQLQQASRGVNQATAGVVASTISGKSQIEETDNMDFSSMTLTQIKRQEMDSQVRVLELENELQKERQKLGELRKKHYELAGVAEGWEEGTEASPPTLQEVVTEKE
Sequence of UniProt P52789 (P52789 whole entry, looked up): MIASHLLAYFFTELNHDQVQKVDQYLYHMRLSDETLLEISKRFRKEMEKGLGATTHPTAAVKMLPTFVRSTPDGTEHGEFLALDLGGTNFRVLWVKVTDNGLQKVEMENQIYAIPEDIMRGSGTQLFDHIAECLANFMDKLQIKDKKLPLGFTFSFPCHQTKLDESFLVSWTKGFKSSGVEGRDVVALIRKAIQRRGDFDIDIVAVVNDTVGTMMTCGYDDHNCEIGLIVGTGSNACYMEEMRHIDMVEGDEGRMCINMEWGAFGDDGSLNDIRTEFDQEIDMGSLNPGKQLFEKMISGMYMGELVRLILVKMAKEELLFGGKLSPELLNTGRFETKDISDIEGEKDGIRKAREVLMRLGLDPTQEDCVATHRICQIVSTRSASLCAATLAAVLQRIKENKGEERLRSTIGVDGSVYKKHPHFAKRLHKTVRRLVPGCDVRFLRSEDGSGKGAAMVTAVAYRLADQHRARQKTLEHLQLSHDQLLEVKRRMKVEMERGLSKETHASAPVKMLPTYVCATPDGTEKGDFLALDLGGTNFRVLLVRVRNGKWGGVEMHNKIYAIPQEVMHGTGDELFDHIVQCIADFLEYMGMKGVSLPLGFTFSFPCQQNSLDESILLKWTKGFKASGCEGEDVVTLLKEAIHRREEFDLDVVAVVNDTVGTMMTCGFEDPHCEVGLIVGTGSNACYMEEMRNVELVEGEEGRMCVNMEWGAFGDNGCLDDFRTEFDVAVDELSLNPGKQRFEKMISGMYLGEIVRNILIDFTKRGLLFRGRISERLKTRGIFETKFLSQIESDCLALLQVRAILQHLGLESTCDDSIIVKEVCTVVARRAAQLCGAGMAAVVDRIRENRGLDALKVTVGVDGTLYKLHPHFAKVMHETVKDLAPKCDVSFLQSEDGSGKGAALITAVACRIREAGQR
Sequence of UniProt Q9BUJ2 (Q9BUJ2 whole entry, looked up): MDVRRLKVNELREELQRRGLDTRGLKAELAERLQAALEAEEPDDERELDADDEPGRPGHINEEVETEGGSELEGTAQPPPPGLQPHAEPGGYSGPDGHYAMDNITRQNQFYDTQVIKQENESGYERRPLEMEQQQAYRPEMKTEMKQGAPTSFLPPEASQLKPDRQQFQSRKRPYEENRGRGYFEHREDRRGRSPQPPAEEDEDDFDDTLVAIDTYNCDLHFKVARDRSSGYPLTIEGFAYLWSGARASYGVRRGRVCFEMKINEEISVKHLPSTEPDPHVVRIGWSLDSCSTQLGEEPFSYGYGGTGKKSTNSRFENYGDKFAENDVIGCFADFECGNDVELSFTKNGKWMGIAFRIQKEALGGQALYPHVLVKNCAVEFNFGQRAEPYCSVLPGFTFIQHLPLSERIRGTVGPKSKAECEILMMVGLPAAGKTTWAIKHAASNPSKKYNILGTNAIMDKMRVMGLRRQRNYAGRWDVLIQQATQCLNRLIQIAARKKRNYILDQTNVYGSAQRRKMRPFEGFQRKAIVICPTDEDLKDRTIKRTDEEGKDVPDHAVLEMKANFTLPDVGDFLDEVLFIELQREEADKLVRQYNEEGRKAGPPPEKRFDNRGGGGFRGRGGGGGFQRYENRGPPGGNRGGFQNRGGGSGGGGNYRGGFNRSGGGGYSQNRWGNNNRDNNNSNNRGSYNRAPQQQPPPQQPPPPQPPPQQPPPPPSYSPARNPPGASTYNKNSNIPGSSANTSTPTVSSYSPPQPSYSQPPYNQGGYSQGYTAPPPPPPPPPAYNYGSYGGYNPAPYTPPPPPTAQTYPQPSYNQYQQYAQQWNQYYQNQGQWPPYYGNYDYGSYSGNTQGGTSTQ
Sequence of UniProt Q01628 (Q01628 whole entry, looked up): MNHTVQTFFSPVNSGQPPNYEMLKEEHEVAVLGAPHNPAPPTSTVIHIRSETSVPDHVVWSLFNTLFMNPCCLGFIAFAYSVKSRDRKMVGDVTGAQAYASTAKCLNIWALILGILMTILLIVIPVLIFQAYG
Sequence of UniProt Q9H0R8 (Q9H0R8 whole entry, looked up): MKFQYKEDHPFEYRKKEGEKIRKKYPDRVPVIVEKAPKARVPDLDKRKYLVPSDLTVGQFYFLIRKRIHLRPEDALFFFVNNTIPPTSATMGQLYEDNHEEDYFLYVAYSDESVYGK
Sequence of UniProt Q03013 (Q03013 whole entry, looked up): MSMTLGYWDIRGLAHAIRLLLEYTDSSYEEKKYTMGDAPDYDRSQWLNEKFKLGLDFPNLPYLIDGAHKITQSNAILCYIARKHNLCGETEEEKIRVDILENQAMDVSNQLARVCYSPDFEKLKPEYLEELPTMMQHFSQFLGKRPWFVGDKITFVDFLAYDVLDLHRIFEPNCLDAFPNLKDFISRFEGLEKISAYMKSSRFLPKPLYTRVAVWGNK

log2 fold change, inactive:
GBF1 (UniProt Q92538) -0.026
GABARAPL1 isoform 2 (UniProt Q9H0R8) -0.02
GPX4 (UniProt P36969) -0.036
HIP1 (UniProt O00291) -0.209
HNRNPUL1 (UniProt Q9BUJ2) 0.029
HIKESHI (UniProt Q53FT3) -0.056
FEN1 (UniProt P39748) 0.007
GLCCI1 (UniProt Q86VQ1) -0.044
GID4 (UniProt Q8IVV7) 0.042
GTF2E2 (UniProt P29084) -0.03
FUT8 (UniProt Q9BYC5) 0.045
HDHD2 (UniProt Q9H0R4) -0.009
HTATIP2 isoform 3 (UniProt Q9BUP3) -0.039
GTPBP6 (UniProt O43824) 0.06
FASTKD1 (UniProt Q53R41) -0.108
GLB1 (UniProt P16278) 0.017
IFITM3 (UniProt Q01628) -0.016
GDE1 (UniProt Q9NZC3) 0.003
GLS isoform 3 (UniProt O94925) -0.11
H2AFX (UniProt P16104) 0.231
GLUD2 (UniProt P49448) -0.005
HSD17B12 (UniProt Q53GQ0) -0.028
HK2 (UniProt P52789) 0.009
GYS1 (UniProt P13807) -0.021
FARS2 (UniProt O95363) 0.084
HDGFL2 (UniProt Q7Z4V5) 0.033
GSTM4 (UniProt Q03013) 0.018
ICMT (UniProt O60725) -0.206
ICAM1 (UniProt P05362) -0.047
HIST2H3A (UniProt Q71DI3) 0.287
IFT80 isoform 3 (UniProt Q9P2H3) -0.013
GALNT1 (UniProt Q10472) 0.004
GLRX3 (UniProt O76003) 0.003
GLUD1 (UniProt P00367) 0.05
HOMER1 (UniProt Q86YM7) 0.062

Each target was assayed with C1CN(CCC1(CC2=CC=C(C=C2)Cl)N)C3=NC=NC4=C3C=CN4 in the same assay as above.
Procedure, shortened: as §1

log2 fold change, inactive:
GBF1 (UniProt Q92538) -0.052
GABARAPL1 isoform 2 (UniProt Q9H0R8) 0.016
GPX4 (UniProt P36969) 0.058
HIP1 (UniProt O00291) 0.09
HNRNPUL1 (UniProt Q9BUJ2) -0.048
HIKESHI (UniProt Q53FT3) 0.009
FEN1 (UniProt P39748) -0.068
GLCCI1 (UniProt Q86VQ1) -0.024
GID4 (UniProt Q8IVV7) -0.005
GTF2E2 (UniProt P29084) -0.13
FUT8 (UniProt Q9BYC5) -0.038
HDHD2 (UniProt Q9H0R4) 0.037
HTATIP2 isoform 3 (UniProt Q9BUP3) 0.005
GTPBP6 (UniProt O43824) 0.027
FASTKD1 (UniProt Q53R41) -0.014
GLB1 (UniProt P16278) -0.009
IFITM3 (UniProt Q01628) -0.03
GDE1 (UniProt Q9NZC3) 0.13
GLS isoform 3 (UniProt O94925) -0.12
H2AFX (UniProt P16104) -0.319
GLUD2 (UniProt P49448) -0.009
HSD17B12 (UniProt Q53GQ0) 0.124
HK2 (UniProt P52789) 0.023
GYS1 (UniProt P13807) -0.069
FARS2 (UniProt O95363) -0.057
HDGFL2 (UniProt Q7Z4V5) 0.057
GSTM4 (UniProt Q03013) 0.062
ICMT (UniProt O60725) -0.032
ICAM1 (UniProt P05362) 0.073
HIST2H3A (UniProt Q71DI3) -0.378
IFT80 isoform 3 (UniProt Q9P2H3) 0.042
GALNT1 (UniProt Q10472) 0.06
GLRX3 (UniProt O76003) -0.015
GLUD1 (UniProt P00367) -0.027
HOMER1 (UniProt Q86YM7) -0.011

Source: the supplement of paper PMC10849652
